Here are results for 34 compounds from PubChem BioAssay (EPA / NIEHS).

Activity calls are given as the source filed them. The calls were made as follows: active = hit-call score of the fitted dose curve at least 0.9, where 1 is the maximum; inactive = score below 0.9.

One assay in a line: ATG_FoxO_CIS: Attagene CIS-FACTORIAL HepG2 Assay for human Forkhead box O (FoxO) (AID 2282943). Conditions: HepG2 Attagene cis-reporter, FoxO element, mRNA; actives raise or lower the signal. Put shortly: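 24 h chemical exposure, HepG2 with transient cis-MRTU transfection. RNA extraction, oligo(dT) RT, reporter-specific PCR, primer-extension labelling, HpaI digestion, CE fragment analysis; bidirectional fit, DMSO baseline.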
For the compound `CC/C=C\CCOC(C)OCC` (stereo not drawn), the call was inactive.

Take `CCCCCCCCCCCCCCCCCC(=O)OCCCCCCCCCCCCCC(C)C`: the call was inactive.

With `CC(=N[Si](C)(C)C)O[Si](C)(C)C`, the outcome was inactive.

Turning to `c1ccc(Cc2ccccc2)cc1`, the compound was called inactive.

`Cc1cc(N)n(-c2ccccc2)n1`: the outcome was inactive.

Consider `c1ccc(OCCOc2ccccc2)cc1`, for which the result was inactive.

As for `OCCCO`, the outcome was inactive.

As to `CCCCCC#CC(=O)OC`, the call was inactive.

As for `O=[N+]([O-])c1cc(N(CCO)CCO)ccc1NCCO`, the outcome was inactive.

In the case of `C=C(C)C(=O)OCCC[Si](OC)(OC)OC`, the compound was called inactive.

As for `c1ccc2scnc2c1`, the compound was called inactive.

In the case of `CC12CCC(C1)C(C)(C)C2O` (stereo not drawn), the compound was classed as inactive.

Take `COc1ccc(OC)cc1`: the result was inactive.

Turning to `CCCCCCOC(C)=O`, the compound was called inactive.

As for `CC(CO)c1ccccc1` (stereo not drawn), the compound was classed as inactive.

On to `CCCCCCCCCCCCOC(C)=O`, for which the call was inactive.

Regarding `CCCCC(CC)COCCO` (stereo not drawn), the result was inactive.

For the compound `CC(C)CCOC(=O)CC(C)C`, the compound was called inactive.

On to `CCOC(=O)CCCCCCCCC(=O)OCC`, for which the call was inactive.

Take `CCCCCC(=O)O[C@]1(C(C)=O)CC[C@H]2[C@@H]3CCC4=CC(=O)CC[C@]4(C)[C@H]3CC[C@@]21C`: the compound was classed as inactive.

Consider `CN(C)c1ccc(C=O)cc1`, for which the result was inactive.

Regarding `CCOCC(C)O` (stereo not drawn), the call was inactive.

As for `COc1cc(OC)c2ccc(=O)oc2c1`, the result was inactive.

Regarding `[Cl][Dy]([Cl])[Cl]`, the compound was classed as inactive.

Turning to `O=C(O)CS`, the compound was called inactive.

As for `CCC(CC)CO`, the outcome was inactive.

On to `CCCCCc1cccc(=O)o1`, for which the compound was classed as inactive.

Consider `Cc1ccccc1S`, for which the AC50 is 134 µM (active).

For `CCc1cccc(O)c1`, the call was inactive.

Consider `CCC(C)(CCCC(C)C)OC(C)=O` (stereo not drawn), for which the outcome was inactive.

On to `CCC=C(C)C=O`, for which the outcome was inactive.

Take `NC(=O)c1c(Cl)cccc1Cl`: the compound was classed as inactive.

Take `CC(O)CNCC(C)O` (stereo not drawn): the outcome was inactive.

`CC(C)Cc1ccc(C(C)C(=O)O)cc1` (stereo not drawn): the compound was called inactive.

Another assay can be described thus: ATG_GATA_CIS: Attagene CIS-FACTORIAL HepG2 Assay for human GATA Binding Protein (AID 2282944). Conditions: HepG2 GATA cis-element reporter, Attagene multiplex mRNA; actives raise or lower the signal. Put shortly:
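Measures endogenous transcription factor-driven reporter mRNA in HepG2 cells transiently carrying cis-regulated constructs. 24 h dosing; RNA via oligo(dT) reverse transcription, PCR, HpaI digestion, capillary electrophoresis; fitted relative to DMSO.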
As for `CC/C=C\CCOC(C)OCC` (stereo not drawn), the call was inactive.

As to `CCCCCCCCCCCCCCCCCC(=O)OCCCCCCCCCCCCCC(C)C`, the result was inactive.

`CC(=N[Si](C)(C)C)O[Si](C)(C)C`: the result was inactive.

Turning to `c1ccc(Cc2ccccc2)cc1`, the compound was called inactive.

For `Cc1cc(N)n(-c2ccccc2)n1`, the result was inactive.

Turning to `c1ccc(OCCOc2ccccc2)cc1`, the compound was classed as inactive.

Take `OCCCO`: the result was inactive.

With `CCCCCC#CC(=O)OC`, the call was inactive.

In the case of `O=[N+]([O-])c1cc(N(CCO)CCO)ccc1NCCO`, the compound was classed as inactive.

With `C=C(C)C(=O)OCCC[Si](OC)(OC)OC`, the compound was called inactive.

With `c1ccc2scnc2c1`, the compound was classed as inactive.

In the case of `CC12CCC(C1)C(C)(C)C2O` (stereo not drawn), the outcome was inactive.

On to `COc1ccc(OC)cc1`, for which the call was inactive.

In the case of `CCCCCCOC(C)=O`, the call was inactive.

Take `CC(CO)c1ccccc1` (stereo not drawn): the compound was called inactive.

Take `CCCCCCCCCCCCOC(C)=O`: the result was inactive.

Regarding `CCCCC(CC)COCCO` (stereo not drawn), the compound was classed as inactive.

In the case of `CC(C)CCOC(=O)CC(C)C`, the compound was called inactive.

With `CCOC(=O)CCCCCCCCC(=O)OCC`, the result was inactive.

As to `CCCCCC(=O)O[C@]1(C(C)=O)CC[C@H]2[C@@H]3CCC4=CC(=O)CC[C@]4(C)[C@H]3CC[C@@]21C`, the compound was called inactive.

As for `CN(C)c1ccc(C=O)cc1`, the outcome was inactive.

For `CCOCC(C)O` (stereo not drawn), the compound was called inactive.

On to `COc1cc(OC)c2ccc(=O)oc2c1`, for which the outcome was inactive.

Turning to `[Cl][Dy]([Cl])[Cl]`, the result was inactive.

Turning to `O=C(O)CS`, the outcome was inactive.

As to `CCC(CC)CO`, the result was inactive.

For the compound `CCCCCc1cccc(=O)o1`, the outcome was inactive.

In the case of `Cc1ccccc1S`, the call was inactive.

`CCc1cccc(O)c1`: the compound was called inactive.

Take `CCC(C)(CCCC(C)C)OC(C)=O` (stereo not drawn): the compound was called inactive.

Take `CCC=C(C)C=O`: the outcome was inactive.

With `NC(=O)c1c(Cl)cccc1Cl`, the outcome was inactive.

As to `CC(O)CNCC(C)O` (stereo not drawn), the compound was called inactive.

As for `CC(C)Cc1ccc(C(C)C(=O)O)cc1` (stereo not drawn), the compound was called inactive.
